Inconclusive results are not listed. Activity calls are given as the source filed them. How the source made its calls, unless noted: active means hit-call score of the fitted dose curve at least 0.9, where 1 is the maximum; inactive means score below 0.9.
Experiments:
[1] = CCTE_Shafer_MEA_dev_firing_rate_mean: CCTE's Neural Network Formation Assay for Mean Firing Rate, Shafer Lab (AID 2284031);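 on AC50: curve fitted for loss of firing so AC50 reflects decreased mean firing rate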
Procedure, shortened: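 Spike frequency (spikes/recording length, averaged over active electrodes) was recorded on days 5, 7, 9 and 12 and collapsed to AUC; rat cortical cultures received compound continuously over 12 days of network development.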

[2] = CCTE_Shafer_MEA_dev_per_burst_spike_percent: CCTE's Neural Network Formation Assay for Percent of Spikes in a Burst, Shafer Lab (AID 2284032);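 on AC50: fitted as a decrease in burst spike percentage below DMSO baseline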
Procedure, shortened: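 Value is trapezoidal AUC over recordings on days 5, 7, 9 and 12 of the well-mean fraction of spikes falling in single-electrode bursts; rat cortical cultures exposed continuously from plating, treatment renewed DIV 5 and 9, fitted downward against DMSO.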

[3] = target: Estrogen receptor (Homo sapiens) (UniProt P03372); test: CCTE_Deisenroth_AIME_384WELL_LUC_Active: CCTE's 384-well Estrogen Receptor Transactivation Assay with AIME metabolic competence (ERTA luciferase; metabolism positive), Deisenroth Lab (AID 2284030; active means hit-call score of the fitted dose curve at least 0.9, where 1 is the maximum)
Procedure, shortened: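 In this metabolism-positive format, a 2-hour exposure to alginate-immobilized rat S9 precedes a 24 hour luciferase transactivation readout in VM7Luc4E2 cells. Dosing spans 10 concentrations from 0.002 to 200 uM.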

[4] = CCTE_Deisenroth_AIME_384WELL_CTox_Active: Cytotoxicity Assessment (CTOX) in CCTE's 384-well Estrogen Receptor Transactivation Assay with AIME metabolic competence (metabolism positive), Deisenroth Lab (AID 2284037; active means hit-call score of the fitted dose curve at least 0.9, where 1 is the maximum;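 further: chemicals first conditioned 2 h by alginate-bound induced rat liver S9 before cells; activity means signal loss indicating cell death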)
Procedure, shortened: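 Chemicals pre-incubated 2 hours with alginate-immobilised phenobarbital/beta-naphthoflavone-induced male Sprague Dawley rat liver S9, then conditioned medium applied 24 hour to VM7Luc4E2 cells. Viability by fluorogenic protease substrate; 10-point series 0.002 - 200 uM.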

Sequence of Estrogen receptor (Homo sapiens) (P03372 whole entry, looked up): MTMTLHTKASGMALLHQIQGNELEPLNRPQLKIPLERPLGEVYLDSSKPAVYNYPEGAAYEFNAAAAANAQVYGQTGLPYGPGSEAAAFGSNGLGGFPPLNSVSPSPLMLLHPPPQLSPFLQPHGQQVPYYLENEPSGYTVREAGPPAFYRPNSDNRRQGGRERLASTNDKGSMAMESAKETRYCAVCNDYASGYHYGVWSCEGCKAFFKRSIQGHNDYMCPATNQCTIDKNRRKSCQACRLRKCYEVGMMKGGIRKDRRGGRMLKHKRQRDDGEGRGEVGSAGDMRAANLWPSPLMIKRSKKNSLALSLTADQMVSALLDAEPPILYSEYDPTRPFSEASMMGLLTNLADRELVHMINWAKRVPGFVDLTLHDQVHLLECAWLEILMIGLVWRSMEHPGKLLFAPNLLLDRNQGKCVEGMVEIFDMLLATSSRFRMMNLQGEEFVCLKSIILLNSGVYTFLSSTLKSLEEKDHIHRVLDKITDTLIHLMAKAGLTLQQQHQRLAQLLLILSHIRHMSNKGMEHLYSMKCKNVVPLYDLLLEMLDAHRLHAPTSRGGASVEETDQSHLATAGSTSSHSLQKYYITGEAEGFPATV

Q: Which outcome [1] does the source give for `O=P1(N(CCCl)CCCl)NCCCO1` (configuration not stated) here?
A: The outcome was “inactive”.

Q: What about the outcome [2] of the same compound?
A: The outcome was “inactive”.

Q: With `O=C(O)C(F)(F)OC(F)(F)C(F)(F)OC(F)(F)C(=O)O` as the compound, how does the outcome [1] read?
A: Its outcome is “inactive”.

Q: What about the outcome [2] of the same compound?
A: The outcome was “inactive”.

Q: Which outcome [1] does the source give for `OCC(F)(F)OC(F)(F)C(F)(F)OC(F)(F)C(F)(F)OC(F)(F)CO` here?
A: The outcome was “inactive”.

Q: What about the outcome [2] of the same compound?
A: Its outcome is “inactive”.

Q: With `ClC(Cl)c1ccccc1` as the compound, how does the outcome [3] read?
A: Its outcome is “inactive”.

Q: What about the outcome [4] of the same compound?
A: Its outcome is “inactive”.

Q: With `CCCCc1ccccc1` as the compound, how does the outcome [3] read?
A: Its outcome is “inactive”.

Q: And the outcome [4]?
A: The outcome was “inactive”.

Q: What does the source list for `c1cc2c3c(cccc3c1)CC2`?
A: outcome [1]: inactive; outcome [2]: inactive

Q: Which results are given for `O=S(=O)(c1ccc(O)cc1)c1ccc(O)cc1`?
A: outcome [1]: inactive; outcome [2]: inactive

Q: What does the source list for `OCC1CO1` (configuration not stated)?
A: outcome [3]: inactive; outcome [4]: inactive

Q: For `Nc1ccc(Cl)cc1`, which outcome [3] is on record?
A: Its outcome is “inactive”.

Q: What about the outcome [4] of the same compound?
A: The outcome was “inactive”.

Q: Which AC50 [1] does the source give for `CO/N=C(/C(=O)OC)c1ccccc1COc1ccccc1C` here?
A: Its AC50 is 1000 nM (active).

Q: What about the AC50 [2] of the same compound?
A: The AC50 was 639 nM (active).

Q: With `O=C(O)C(F)(OC(F)(F)C(F)(F)C(F)(F)F)C(F)(F)F` (configuration not stated) as the compound, how does the outcome [1] read?
A: The outcome was “inactive”.

Q: What about the outcome [2] of the same compound?
A: The outcome was “inactive”.

Q: Which results are given for `CC(O)C(F)(F)C(F)(F)F` (configuration not stated)?
A: outcome [1]: inactive; outcome [2]: inactive

Q: With `O=C(O)C=CC(F)(C(F)(F)F)C(F)(F)F` as the compound, how does the outcome [1] read?
A: The outcome was “inactive”.

Q: What about the outcome [2] of the same compound?
A: The outcome was “inactive”.

Q: Which outcome [1] does the source give for `O=C(O)C(F)(F)OC(F)(F)C(F)(F)OC(F)(F)F` here?
A: Its outcome is “inactive”.

Q: And the outcome [2]?
A: Its outcome is “inactive”.

Q: Which outcome [1] does the source give for `CCCCC(CC)COC(=O)c1c(Br)c(Br)c(Br)c(Br)c1C(=O)OCC(CC)CCCC` (configuration not stated) here?
A: The outcome was “inactive”.

Q: What about the outcome [2] of the same compound?
A: The outcome was “inactive”.

Q: With `CC(C)(C)OOC(C)(C)C` as the compound, how does the outcome [3] read?
A: The outcome was “inactive”.

Q: And the outcome [4]?
A: Its outcome is “inactive”.

— PubChem BioAssay (EPA / NIEHS)
